# Compound activity deposited in PubChem BioAssay by National Center for Advancing Translational Sciences (NCATS).
# The list is not random: actives were taken first. Their share in the collection is about 3.8%.
# HepG2 tox-1 = qHTS for Inhibitors of TGF-b: Cytotox Counterscreen; HepG2 CAGA-GFP viability, ATP luminescence, 18 h; Potency, µM (titrated, usually from 46.1 µM), without a hit: at the highest dose activity change, negative = cytotoxicity, hits mostly cytotoxic; 410,000 tested, 0.76% active
#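 CellTiter-Glo luminescence gave cytotoxicity after 18 hours at 37 degrees C. The cells were HepG2 CAGA-GFP in 1% FBS DMEM, stimulated with 500 pg/mL TGF-beta after compound addition. %Activity was normalised to no-cell wells (complete cell-killing) and DMSO (no toxicity), and curves were fitted and classified.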
# TGFb SMAD3 inh = qHTS for Inhibitors of TGF-b; HepG2 CAGA-GFP TGF-b/SMAD3 reporter, GFP fluorescence, 18 h; TGF-beta stimulated, 500 pg/mL final; Potency, µM (doses to about 46.1 µM), for the others: top-dose activity, negative = inhibition, most hits filed as inhibitors; 410,000 tested, 1.2% active; AID 588855, 2011; note: % is set by controls: 0 for no effect and ±100 for the full control effect; nearly all actives have a fitted effect of over 65% in size
#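 HEPG2 CAGA-GFP cells (1000/well, DMEM with 1% FBS) were pre-incubated 2 h at 37 degrees C, given compound by pin tool, then stimulated with TGF-beta at 500 pg/mL final for 18 h before per-cell GFP fluorescence imaging.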
# ATXN viability = Viability Counterscreen for Primary qHTS for Inhibitors of ATXN expression; S2 cells (HEK-293 line with an ATXN2-luciferase reporter) viability, CellTiter-Fluor protease fluorescence, 24 h; Potency, µM (series often up to 56.7 µM), actives largely listed as cytotoxic; 400,000 tested, 0.49% active; note: nearly all actives have a fitted effect of over 40% in size
# ATXN2 expr inh = Primary qHTS for Inhibitors of ATXN expression; AID 1745845, 2022; HEK-293 ATXN2-luciferase reporter, luminescence, 24 h; Potency, µM (titrated, usually from 57 µM), for inactives: top-dose activity change, negative = inhibition, most hits filed as inhibitors; 360,000 tested, 0.72% active; note: % is set by controls: 0 for no effect and ±100 for the full control effect; nearly all actives have a fitted effect of over 55% in size
#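 qHTS (up to 57 uM final) was run with 24 h compound exposure of reporter cells at 37 °C. Each well was multiplexed: SteadyGlo luminescence measured ATXN2-luciferase expression after a fluorogenic Gly-Phe-AFC viability readout (25 uM final).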
# HT1080 IDH1KD tx = qHTS for induction of synthetic lethality in tumor cells producing 2HG: qHTS for the HT-1080-IDH1KD cell line; HT-1080 IDH1 knockdown viability, ATP luminescence, 48 h; 360,000 tested, 2% active; Potency, µM (top dose mostly 46.1 µM), inactives show top-dose activity, negative = toxicity, actives largely listed as cytotoxic;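 note: 0% = DMSO wells and -100% = cell-free medium wells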
#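 CellTiter-Glo luminescence after 48 h compound exposure at 37 degrees C of IDH1-knockdown HT-1080 cells in 5% FBS RPMI. %Activity scaled between DMSO wells and cell-free media wells, with curves fitted and assigned curve classes.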
# HT1080-NT tox = qHTS for induction of synthetic lethality in tumor cells producing 2HG: qHTS for the HT-1080-NT fibrosarcoma cell line. AID 686970, 2013. Potency, µM (titrated, usually from 46.1 µM), without a hit: at the top dose activity, negative = less viability, hits mostly cytotoxic. 360,000 tested, 1.6% active. HT-1080-NT fibrosarcoma viability, CellTiter-Glo ATP luminescence, 48 h;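 note: NT is the 2HG producing partner of a matched IDH1 knockdown line; 0% = DMSO-treated cells and -100% = media-only wells without cells; nearly all actives have a fitted effect of over 55% in size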
#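 750 cells/well, RPMI + 5% FBS; 2 h settle, compound pin-transfer, 48 h at 37 degrees C. CellTiter-Glo 10 min RT, luminescence. Normalized to DMSO and media-only wells.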
# TGFb confirm = qHTS for Inhibitors of TGF-b: Confirmation of Cherry Picks. shares compounds with TGFb SMAD3 inh. HepG2 CAGA-GFP TGF-b reporter, GFP fluorescence, 18 h; cells stimulated with TGF-beta, 500 pg/mL. Potency, µM (doses to about 46.1 µM), for the others: at the highest dose activity, negative = inhibition, actives largely listed as inhibitors. 1,600 tested, 63% active. AID 720534, 2013; note: % is set by controls: 0 for no effect and ±100 for the full control effect; nearly all actives have a fitted effect of over 65% in size
# HepG2 tox-2 = qHTS for Inhibitors of TGF-b: Cytotox Counterscreen for Cherry Picks; Potency, µM (titrated, usually from 46.1 µM), inactives show top-dose activity, negative = cytotoxicity, hits mostly inhibitors; HepG2 CAGA-GFP viability, ATP luminescence, 18 h; cells stimulated with TGF-beta, 500 pg/mL; 1,600 tested, 27% active; AID 720535, 2013; shares compounds with TGFb SMAD3 inh; note: % is set by controls: 0 for no effect and ±100 for the full control effect; nearly all actives have a fitted effect of over 70% in size
# TGFb CCL64 inh = qHTS for Inhibitors of TGF-b: CCL64 Cells Orthogonal Assay for Cherry Picks. shares compounds with TGFb SMAD3 inh. CCL64 CAGA-GFP reporter, TGF-b stimulated, GFP fluorescence, 18 h. Potency, µM (titrated, usually from 46.1 µM), inactives show top-dose activity, negative = inhibition, usual class: inhibitors. 1,600 tested, 41% active. AID 720536, 2013; note: nearly all actives have a fitted effect of over 65% in size
# TGFb COP inh = qHTS for Inhibitors of TGF-b: Hit Validation in HepG2 Cells using COP promoter | HepG2 COP-GFP TGF-b reporter, GFP fluorescence, 18 h; cells stimulated by added recombinant TGF-beta | 1,600 tested, 3% active | shares compounds with TGFb SMAD3 inh | Potency, µM (titrated, usually from 46.1 µM), inactives show at the top dose activity, negative = inhibition, hits mostly inhibitors | AID 720537, 2013; note: nearly all actives have a fitted effect of over 70% in size
# The depositor's hits bear a star; i = inactive; ? = inconclusive; . = no result given. Calls come from the whole dose curve; as a rule, active = well fitted curve in the direction sought with a large enough effect; inconclusive = small, poorly fitted or top-dose-only effect, or another doubt; inactive = no such curve, though single readings can be large; an effect the other way counts as inactive or inconclusive. Potency is the fitted concentration of half-maximal effect.
SMILES,HepG2 tox-1,TGFb SMAD3 inh,ATXN viability,ATXN2 expr inh,HT1080 IDH1KD tx,HT1080-NT tox,TGFb confirm,HepG2 tox-2,TGFb CCL64 inh,TGFb COP inh
O=C(COc1ccc2ccccc2c1)Nc1ccc(O)c(-c2nc3ccccc3o2)c1,-10%,4%,.,.,.,.,.,.,.,.
Cc1ccc2c(C(=O)CN3CCSCC3)c(C)[nH]c2c1,-5%,7%,i,2%,-2%,1%,.,.,.,.
C[C@@H]1CN(Cc2ccc3c(c2)CN(Cc2cccn2-c2cccnc2)CCO3)C[C@H](C)O1,.,.,i,.,.,.,.,.,.,.
COc1ccc(OCCCCn2c(C3CC(=O)N(c4cccc(Cl)c4)C3)nc3ccccc32)cc1 (stereo not given),-10%,?,?,-33%,.,.,.,.,.,.
Clc1ccc2nc(-c3ccco3)c(Cc3ccccc3)n2c1,-19%,11µM*,?,-28%,?,?,15µM*,?,?,19%
COc1ccc(Nc2c3c(nc4ccccc24)CCCC3)cc1OC,-12%,?,i,?,?,?,.,.,.,.
O=S(=O)(NCc1csc(-c2cccs2)n1)c1ccc(Cl)cc1,-24%,?,.,-11%,2%,0%,.,.,.,.
C/C(=N\NC(=O)c1ccccc1Cl)c1ccccn1,-14%,?,?,.,?,?,.,.,.,.
O=C(Cn1ncc(Cl)c(Cl)c1=O)c1ccc2c(c1)OCCO2,-82%,-19%,.,?,?,?,.,.,.,.
CCC(CC)C(=O)Nc1ccccc1C(=O)OCc1cc(=O)n2nc(C3CCCCC3)sc2n1,-1%,-6%,.,.,.,.,.,.,.,.
O=[N+]([O-])c1c(NCCCO)cc(Sc2nc3ccccc3s2)c2nonc12,-34%,18µM*,25µM*,?,6.3µM*,11µM*,?,16µM*,6.5µM*,16µM*
COc1cccc(-c2cnc3c(NC=O)cc(-c4ccc(OC)cc4OC)cn23)c1,-22%,4.5µM*,?,0%,?,?,4.1µM*,-28%,3.3µM*,16%
Cc1cc(C)nc(-n2nc(C)cc2NC(=O)CN2CCC(C)CC2)n1,-18%,16µM*,i,-4%,-6%,-2%,?,-17%,-12%,-21%
CC(=O)c1ccc(-c2cnc3c(NC=O)cc(-c4ccccc4Oc4ccccc4)cn23)cc1,-15%,11µM*,.,?,?,?,?,-18%,?,54%
c1ccc(Nc2nc(-c3ccccc3)nc3ccccc23)cc1,-41%,-29%,i,-18%,0%,2%,?,?,?,33%
O=C(OCc1ccccc1)c1ccc(NCc2cc(O)ccc2O)cc1,-66%,10µM*,.,10µM*,5.8µM*,9.2µM*,5.2µM*,16µM*,2.1µM*,-10%
Cc1ccc(NC(=O)CN2CCC(Cc3ccccc3)CC2)cc1S(=O)(=O)N(C)C,-17%,16µM*,i,-14%,?,?,13µM*,?,?,84%
S=C(NCc1ccccc1)NNc1ccccc1,-3%,?,i,-6%,?,?,.,.,.,.
C=CCNc1ncnc2c1[nH]c1ccc(C)cc12,-31%,7.9µM*,i,0%,?,?,?,-27%,?,-3%
COC(=O)[C@@H]1CCCN1C(=O)c1c(OC)cc(=O)n2c1CCN(Cc1ccc3cccnc3c1)CC2,.,.,i,.,.,.,.,.,.,.
CC(=O)Nc1nc(C)c(-c2csc(Nc3cccc([N+](=O)[O-])c3)n2)s1,-41%,?,i,?,?,?,-3%,?,?,44%
COc1ccc2c(c1)/C(=C\c1cccc(/C=C3/C(=O)Nc4ccc(OC)cc43)n1)C(=O)N2,-37%,1.3µM*,.,3.2µM*,3.3µM*,2.9µM*,2.9µM*,2.6µM*,1.5µM*,49%
Cc1ccc(-c2nc(Nc3ccc(O)cc3)c3ccccc3n2)cc1,-119%,?,i,14%,21µM*,21µM*,?,?,15µM*,100%
O=C(c1ccc(Cn2c(=O)[nH]c3ccccc3c2=O)cc1)N1CCN(c2ccccn2)CC1,-15%,?,i,-19%,-2%,-4%,.,.,.,.
Cc1cc(Cl)nc2nc(Cl)ccc12,11%,41%,.,.,.,.,.,.,.,.
COc1ccc(-c2nnc3ccc(SC(C)C)nn23)cc1OC,-37%,?,.,.,.,.,.,.,.,.
